# Results from PubChem BioAssay AID2284196 (EPA ToxCast).
# Calls of active or inactive are those of the source. Rule for the calls: active = hit-call score of the fitted dose curve at least 0.9, where 1 is the maximum; inactive = score below 0.9.
# Target: human Peripheral-type Benzodiazepine Receptor (PBR/TSPO) Antagonism, TSPO (gene 706) (UniProt P30536)
# Test: ERF_FR_MP_hTSPO: Eurofins (ERF) Radioligand Binding LeadHunter Assay for human Peripheral-type Benzodiazepine Receptor (PBR/TSPO) Antagonism
# Procedure: ERF_FR_MP_hTSPO is a biochemical, single-readout assay that uses extracted gene-proteins in a cell-free assay. Measurements were taken 0.25 hour after chemical dosing in a 96-well plate. See PBR Human Binding (Antagonist Radioligand) Assay, Cerep.ERF_FR_MP_hTSPO is an assay component calculated from the ERF_FR_MP_hTSPO assay. It is designed to measure radioligand binding using a type of binding reporter as detected by scintillation counting with radiometry technology.Data from the assay component ERF_FR_MP_hTSPO was analyzed at the assay endpoint, ERF_FR_MP_hTSPO, in the positive analysis fitting direction relative to DMSO as the negative control and baseline of activity. Using a type of binding reporter, loss-of-signal activity can be used to understand changes in binding as they relate to gene TSPO. To generalize the intended target to other relatable targets, this assay endpoint is annotated to the membrane protein intended target family, where the subfamily is mitochondrial associated translocator protein.
# Human glioblastoma U118MG cells are used to prepare peripheral benzodiazepine receptor in modified Tris-HCl buffer pH 7.4. A 100 ug aliquot is incubated with 0.2 nM [3H] PK-11195 for 15 minutes at room temprature. Non-specific binding is estimated in the presence of 10 uM PK-11195. Membranes are filtered and washed, the filters are then counted to determine [3H] […]
# Chain of human Peripheral-type Benzodiazepine Receptor (PBR/TSPO) Antagonism, TSPO (gene 706) (P30536 whole entry, looked up): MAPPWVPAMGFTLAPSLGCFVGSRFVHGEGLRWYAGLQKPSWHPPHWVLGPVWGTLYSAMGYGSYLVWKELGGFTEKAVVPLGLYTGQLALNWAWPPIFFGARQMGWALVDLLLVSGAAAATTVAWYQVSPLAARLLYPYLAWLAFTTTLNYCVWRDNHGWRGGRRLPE
Structure (SMILES),AC50,outcome
O=C(/C=C/c1ccc(O)cc1)CC(=O)/C=C/c1ccc(O)cc1,891 nM (active),
COc1cc(CCC(=O)CC(=O)CCc2ccc(O)c(OC)c2)ccc1O,,inactive
